According to PubChem BioAssay (EPA / NIEHS):
Results filed as inconclusive are left out. Active and inactive are the calls of the source. Rule for the calls, unless noted: active = hit-call score of the fitted dose curve at least 0.9, where 1 is the maximum; inactive = score below 0.9.

Key:
[1] = read-out: Interleukin-8 (IL8), CXCL8 (gene 3576); assay: BSK_3C_IL8: BioMAP Diversity Plus: 3C Assay for Interleukin-8 (IL8) Biomarker Activity (AID 2283020); conditions: primary human endothelial cells (HUVEC); actives raise or lower the signal
Method in brief: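 Primary human umbilical vein endothelial cells (3C system) were exposed to test chemical for 24 h, then IL-8 was quantified by ELISA. Responses were fitted bidirectionally against DMSO vehicle as baseline.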

[2] = read-out: Monokine induced gamma interferon (MIG), CXCL9 (gene 4283); assay: BSK_3C_MIG: BioMAP Diversity Plus: 3C Assay for Monokine induced gamma interferon (MIG) Biomarker Activity (AID 2283021); conditions: primary human endothelial cells (HUVEC); actives raise or lower the signal
Method in brief: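 Primary human umbilical vein endothelial cells in the 3C system were exposed to chemical for 24 h, after which MIG was quantified by ELISA. Activity was fitted bidirectionally against DMSO as negative control and baseline.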

[3] = BSK_3C_SRB: Viability Assessment in the BioMAP Diversity Plus: 3C Assay (AID 2283023); conditions: primary human endothelial cells (HUVEC);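 note: cells read 24 h after compound dosing; fitted both ways against DMSO so a hit may be signal rise or drop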
Method in brief: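 Overt cytotoxicity is gauged in parallel confluent HUVEC cultures by SRB total-protein staining at the time of biomarker measurement, 24 h after dosing. Gain or loss of signal is fitted versus DMSO.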

[4] = read-out: Matrix Metallopeptidase 1 (MMP1), MMP1 (gene 4312); assay: BSK_BE3C_MMP1: BioMAP Diversity Plus: BE3C Assay for Matrix Metallopeptidase 1 (MMP1) Biomarker Activity (AID 2283024); conditions: primary human bronchial epithelial cells; actives raise or lower the signal
Method in brief: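 Primary human bronchial epithelial cells were dosed with test chemicals, and MMP1 levels were measured by ELISA 24 h later. Data were fitted bidirectionally against DMSO as the negative control and activity baseline.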

[5] = BSK_3C_Vis: BioMAP Diversity Plus: 3C Assay for Morphology Visualization (AID 2283025); conditions: primary human endothelial cells (HUVEC);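 note: fitted both ways so gain or loss versus DMSO counts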
Method in brief: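 Human umbilical vein endothelial cells in the 3C system were imaged by light microscopy 24 h after chemical dosing to record cell morphology. Activity was fitted bidirectionally against DMSO as negative control and baseline; the endpoint serves as a background control.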

[6] = read-out: Pselectin, SELP (gene 6403); assay: BSK_4H_Pselectin: BioMAP Diversity Plus: 4H Assay for Pselectin Biomarker Activity (AID 2283026); conditions: primary human endothelial cells (HUVEC); actives raise or lower the signal
Method in brief: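 Primary human umbilical vein endothelial cells were exposed to test chemical for 24 h, then cell-surface P-selectin was quantified by ELISA. Activity was fitted bidirectionally against DMSO as negative control and baseline.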

[7] = BSK_4H_SRB: Viability Assessment in the BioMAP Diversity Plus: 4H Assay (AID 2283027); conditions: primary human endothelial cells (HUVEC);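 note: cells exposed to compound for 24 h before staining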;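 for AC50: curves fitted both ways versus DMSO so AC50 may be loss or gain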
Method in brief: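 Absorbance at 560 nm of SRB-stained total protein served as the viability read-out in confluent primary human umbilical vein endothelium 24 h after chemical treatment. Curves were fitted bidirectionally against DMSO as negative control.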

[8] = BSK_BE3C_SRB: Viability Assessment in the BioMAP Diversity Plus: BE3C Assay (AID 2283028); conditions: primary human bronchial epithelial cells
Method in brief: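 SRB total-protein staining (0.1%, after TCA fixation) of chemically dosed human bronchial epithelial primary cells at 24 h; DMSO serves as the negative control for bidirectional curve fitting.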

[9] = read-out: Thrombomodulin, THBD (gene 7056); assay: BSK_3C_Thrombomodulin: BioMAP Diversity Plus: 3C Assay for Thrombomodulin Biomarker Activity (AID 2283029); conditions: primary human endothelial cells (HUVEC); actives raise or lower the signal
Method in brief: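 Primary human umbilical vein endothelial cells (3C system) were exposed to chemical for 24 h, then thrombomodulin levels were measured by ELISA. Activity was fitted bidirectionally against the DMSO negative control as baseline.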

[10] = read-out: Urokinase-type plasminogen activator receptor (uPAR), PLAUR (gene 5329); assay: BSK_4H_uPAR: BioMAP Diversity Plus: 4H Assay for Urokinase-type plasminogen activator receptor (uPAR) Biomarker Activity (AID 2283030); conditions: primary human endothelial cells (HUVEC); actives raise or lower the signal
Method in brief: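 Endpoint derived via bidirectional curve fitting against DMSO baseline; readout was ELISA detection of uPAR on umbilical vein endothelial cells at 24 h post-treatment, with SRB-stained parallel cultures assessing cytotoxicity.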

[11] = read-out: Vascular endothelial growth factor receptor 2 (Homo sapiens) (UniProt P35968); assay: BSK_4H_VEGFRII: BioMAP Diversity Plus: 4H Assay for Vascular endothelial growth factor receptor 2 (VEGFR2) Biomarker Activity (AID 2283031); conditions: primary human endothelial cells (HUVEC); actives raise or lower the signal
Method in brief: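 In this multiplexed HUVEC system, biomarker ELISA was performed after 24 h chemical exposure. Parallel SRB staining (TCA fixation, 560 nm) tracked cytotoxicity; DMSO served as baseline.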

[12] = read-out: Human Leukocyte Antigen - DR isotype (HLADR), HLA-DRA (gene 3122); assay: BSK_BE3C_HLADR: BioMAP Diversity Plus: BE3C Assay for Human Leukocyte Antigen - DR isotype (HLADR) Biomarker Activity (AID 2283032); conditions: primary human bronchial epithelial cells; actives raise or lower the signal
Method in brief: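 Human primary bronchial epithelial cells in the BE3C system were exposed to chemicals for 24 h, after which HLA-DR levels were quantified by ELISA. Activity was fitted bidirectionally, gain or loss of signal, against DMSO as negative control and baseline.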

[13] = read-out: Vascular cell adhesion molecule 1 (VCAM1), VCAM1 (gene 7412); assay: BSK_4H_VCAM1: BioMAP Diversity Plus: 4H Assay for Vascular cell adhesion molecule 1 (VCAM1) Biomarker Activity (AID 2283033); conditions: primary human endothelial cells (HUVEC); actives raise or lower the signal
Method in brief: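 Primary human umbilical vein endothelial cells were exposed to chemicals for 24 h, after which VCAM-1 was quantified by ELISA. Responses were fitted bidirectionally against DMSO as negative control and activity baseline.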

[14] = read-out: Interferon-gamma inducible Protein 10 (IP10), CXCL10 (gene 3627); assay: BSK_BE3C_IP10: BioMAP Diversity Plus: BE3C Assay for Interferon-gamma inducible Protein 10 (IP10) Biomarker Activity (AID 2283034); conditions: primary human bronchial epithelial cells; actives raise or lower the signal
Method in brief: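 Human primary bronchial epithelial cells were exposed to chemicals for 24 hours, after which IP-10 levels were measured by ELISA. Data were fitted bidirectionally against DMSO, which served as the negative control and activity baseline.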

[15] = read-out: Monokine induced gamma interferon (MIG), CXCL9 (gene 4283); assay: BSK_BE3C_MIG: BioMAP Diversity Plus: BE3C Assay for Monokine induced gamma interferon (MIG) Biomarker Activity (AID 2283035); conditions: primary human bronchial epithelial cells; actives raise or lower the signal;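 note: MIG protein measured by ELISA in BE3C cultures after 24 h of dosing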
Method in brief: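 MIG level was determined by ELISA after 24 h chemical treatment of primary human bronchial epithelial cells. Values were fitted bidirectionally with DMSO as the negative control and activity baseline.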

[16] = read-out: Transforming growth factor beta 1 (TGFb1), TGFB1 (gene 7040); assay: BSK_BE3C_TGFb1: BioMAP Diversity Plus: BE3C Assay for Transforming growth factor beta 1 (TGFb1) Biomarker Activity (AID 2283036); conditions: primary human bronchial epithelial cells; actives raise or lower the signal
Method in brief: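 Human primary bronchial epithelial cells (BE3C system) were dosed with chemical and TGF-b1 levels measured by ELISA at 24 h. Activity was fitted bidirectionally relative to DMSO negative control as baseline.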

[17] = read-out: Plasminogen activator inhibitor-1 (PAI1), SERPINE1 (gene 5054); assay: BSK_BE3C_PAI1: BioMAP Diversity Plus: BE3C Assay for Plasminogen activator inhibitor-1 (PAI1) Biomarker Activity (AID 2283037); conditions: primary human bronchial epithelial cells; actives raise or lower the signal
Method in brief: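 Human primary bronchial epithelial cells were exposed to chemical for 24 h, then PAI-1 was quantified by ELISA. Activity was fitted bidirectionally relative to the DMSO negative control baseline.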

[18] = read-out: urokinase plasminogen activator (uPA), PLAU (gene 5328); assay: BSK_BE3C_uPA: BioMAP Diversity Plus: BE3C Assay for urokinase plasminogen activator (uPA) Biomarker Activity (AID 2283038); conditions: primary human bronchial epithelial cells; actives raise or lower the signal;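 note: uPA protein level quantified by ELISA in cell cultures; uPA read one day after compound addition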
Method in brief: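 Using confluent primary human lung bronchial epithelial cultures, we dosed chemicals, waited 24 h, then ran a uPA ELISA, fitting bidirectionally against DMSO.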

[19] = read-out: Urokinase-type plasminogen activator receptor (uPAR), PLAUR (gene 5329); assay: BSK_BE3C_uPAR: BioMAP Diversity Plus: BE3C Assay for Urokinase-type plasminogen activator receptor (uPAR) Biomarker Activity (AID 2283039); conditions: primary human bronchial epithelial cells; actives raise or lower the signal;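 note: uPAR protein level measured by ELISA on the cells; cells exposed to compound for one day before measurement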
Method in brief: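 Primary human bronchial epithelial cells were dosed with chemical and harvested 24 h later; uPAR was quantified by ELISA. Activity was fitted bidirectionally against DMSO as negative control and baseline.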

[20] = molecular target: human Vitamin D Receptor (VDR), VDR (gene 7421) (UniProt P11473); assay: ATG_VDR_TRANS: Attagene TRANS-FACTORIAL HepG2 Assay for human Vitamin D Receptor (VDR) (AID 2283022; active = hit-call score of the fitted dose curve at least 0.9, where 1 is the maximum)
Method in brief: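 Multiplexed TRANS reporter in HepG2; 24 h treatment; reporter mRNA by RT-PCR plus capillary electrophoresis; upregulation scored relative to DMSO.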

Measured: AC50

Chain of human Vitamin D Receptor (VDR), VDR (gene 7421) (P11473 whole entry, looked up): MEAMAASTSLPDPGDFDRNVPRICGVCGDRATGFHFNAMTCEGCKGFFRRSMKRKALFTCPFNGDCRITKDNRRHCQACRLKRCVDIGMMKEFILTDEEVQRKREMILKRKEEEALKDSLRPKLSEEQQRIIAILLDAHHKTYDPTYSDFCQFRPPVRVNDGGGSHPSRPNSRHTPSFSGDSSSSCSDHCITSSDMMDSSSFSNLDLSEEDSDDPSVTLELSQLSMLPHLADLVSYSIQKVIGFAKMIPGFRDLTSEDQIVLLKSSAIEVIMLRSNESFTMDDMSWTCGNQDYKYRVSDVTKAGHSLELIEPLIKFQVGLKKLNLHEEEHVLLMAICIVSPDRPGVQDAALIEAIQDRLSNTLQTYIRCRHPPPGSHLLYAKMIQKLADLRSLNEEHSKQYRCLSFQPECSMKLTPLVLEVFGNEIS

COCCOCCO
inactive: [1] | [2] | [3] | [4] | [5] | [6] | [7] | [8] | [9] | [10] | [11] | [12] | [13] | [14] | [15] | [16] | [17] | [18] | [19]

CCOP(=S)(Oc1ccc([N+](=O)[O-])cc1)c1ccccc1 (stereo not drawn)
active: [13] 8.86 µM
inactive: [1] | [2] | [20] | [3] | [4] | [5] | [6] | [7] | [8] | [9] | [10] | [12] | [14] | [15] | [16] | [17] | [18] | [19]

Nc1ccc([N+](=O)[O-])cc1Cl
inactive: [1] | [2] | [20] | [3] | [4] | [5] | [6] | [7] | [8] | [9] | [10] | [11] | [12] | [13] | [14] | [15] | [16] | [17] | [18] | [19]

O=C(O)C1C(C(=O)O)C2(Cl)C(Cl)=C(Cl)C1(Cl)C2(Cl)Cl (stereo not drawn)
inactive: [1] | [2] | [3] | [4] | [5] | [6] | [7] | [8] | [9] | [10] | [11] | [12] | [13] | [14] | [15] | [16] | [17] | [18] | [19]

CN(C)C(=O)Cl
inactive: [1] | [2] | [20] | [3] | [5] | [6] | [7] | [8] | [9] | [10] | [11] | [12] | [13] | [14] | [15] | [16] | [17] | [18] | [19]

CC(Cl)(Cl)C(=O)O
inactive: [1] | [2] | [3] | [4] | [5] | [6] | [7] | [8] | [9] | [10] | [11] | [12] | [13] | [14] | [15] | [16] | [17] | [18] | [19]

O=P(Oc1ccccc1)(Oc1ccccc1)Oc1ccccc1
inactive: [2] | [20] | [8] | [9] | [11] | [15] | [16] | [18] | [19]
active: [1] 29.4 µM | [3] 30.2 µM | [5] 37.5 µM | [6] 33.2 µM | [7] 28.8 µM | [10] 29.9 µM | [13] 26.8 µM | [14] 26.3 µM | [17] 10.6 µM
